# Results reported in PubChem BioAssay (Tox21).
# Records with an inconclusive call do not appear. A call without a number means that no potency is given here. The source made the active and inactive calls. Calls come from the whole dose curve; as a rule, active = well fitted inhibition curve with a large enough effect in the repeat runs; inconclusive = weak or mixed curves; inactive = no such curve, though single readings can be large or run the other way.
# Biological target: Androgen receptor (Homo sapiens) (UniProt P10275)
# Assay: qHTS assay to identify small molecule antagonists of the androgen receptor (AR) signaling pathway using the MDA cell line in the presence of 0.5 nM R1881 (AID 1259243); note: nearly all actives have a fitted effect of over 50% in size
# Conditions: MDA-kb2 MMTV-luciferase, R1881 0.5 nM, 16 h; series mostly up to 92.4 µM
# Text: U.S. Tox21 Program National Center for Advancing Translational Sciences [NCATS] NIH Chemical Genomics Center [NCGC] U.S. Environmental Protection Agency [EPA] National Institutes of Environmental Health Sciences [NIEHS] National Toxicology Program [NTP] U.S. Food and Drug Administration [FDA] Tox21 Assay Overview: Androgen receptor (AR) is an important member of the nuclear receptor family. Its signaling plays a critical role in AR-dependent prostate cancer and other androgen related diseases. Considerable attention has been given in the past decades to develop methods to study and screen for the environmental chemicals that have the potential to interfere with metabolic homeostasis, reproduction, developmental and behavioral functions. Therefore AR binding assay for screening androgen antagonists can be used to identify potential endocrine disruptors. MDA-kb2 cells (from ATCC, deposited by Wilson et al.) were used to screen for AR inhibitors against Tox21 compound libraries. These cells are human breast carcinoma cells that were stably transfected with a luciferase reporter gene under control of the MMTV promoter that contains response elements for both androgen receptor (AR) and glucocorticoid receptor (GR). The current screening for identification of AR inhibitors against Tox21 libraries used lower concentration (0.5 nM) of R1881 as a stimulator.
# Tox21 Assay Protocol Summary: MDA-kb2 cells (cells cultured without CO2) were dispensed at 3,000 cells/well in 4 uL of culture medium into white wall/solid-bottom 1536-well plates (Corning Life Sciences, Corning, NY) using a Multidrop Combi (ThermoFisher Scientific, Waltham, MA) dispenser. After the assay plates were incubated at a 37C and 0% CO2 for 5 hr, 23 nL of compounds dissolved in DMSO, positive controls or DMSO only was transferred to the assay plate by a Pintool station (Kalypsys, San Diego, CA). The transfer of compounds was followed by the addition of 1 uL of 0.5 nM (final concentration) agonist (R1881)/culture medium using a Flying Reagent Dispenser (FRD, Aurora Discovery, San Diego, CA). The plates were incubated at 37C and 0% CO2 for 16 hr. For luciferase reporter gene assay, 4 uL of ONE-Glo reagent (Promega Corporation, Madison, WI) was added to each well using the FRD and after 30 min incubation at room temperature luminescence intensity was measured using ViewLux plate reader (PerkinElmer, Shelton, CT).
# Potency is the fitted concentration of half-maximal effect.
# Androgen receptor (Homo sapiens), sequence (P10275 whole entry, looked up): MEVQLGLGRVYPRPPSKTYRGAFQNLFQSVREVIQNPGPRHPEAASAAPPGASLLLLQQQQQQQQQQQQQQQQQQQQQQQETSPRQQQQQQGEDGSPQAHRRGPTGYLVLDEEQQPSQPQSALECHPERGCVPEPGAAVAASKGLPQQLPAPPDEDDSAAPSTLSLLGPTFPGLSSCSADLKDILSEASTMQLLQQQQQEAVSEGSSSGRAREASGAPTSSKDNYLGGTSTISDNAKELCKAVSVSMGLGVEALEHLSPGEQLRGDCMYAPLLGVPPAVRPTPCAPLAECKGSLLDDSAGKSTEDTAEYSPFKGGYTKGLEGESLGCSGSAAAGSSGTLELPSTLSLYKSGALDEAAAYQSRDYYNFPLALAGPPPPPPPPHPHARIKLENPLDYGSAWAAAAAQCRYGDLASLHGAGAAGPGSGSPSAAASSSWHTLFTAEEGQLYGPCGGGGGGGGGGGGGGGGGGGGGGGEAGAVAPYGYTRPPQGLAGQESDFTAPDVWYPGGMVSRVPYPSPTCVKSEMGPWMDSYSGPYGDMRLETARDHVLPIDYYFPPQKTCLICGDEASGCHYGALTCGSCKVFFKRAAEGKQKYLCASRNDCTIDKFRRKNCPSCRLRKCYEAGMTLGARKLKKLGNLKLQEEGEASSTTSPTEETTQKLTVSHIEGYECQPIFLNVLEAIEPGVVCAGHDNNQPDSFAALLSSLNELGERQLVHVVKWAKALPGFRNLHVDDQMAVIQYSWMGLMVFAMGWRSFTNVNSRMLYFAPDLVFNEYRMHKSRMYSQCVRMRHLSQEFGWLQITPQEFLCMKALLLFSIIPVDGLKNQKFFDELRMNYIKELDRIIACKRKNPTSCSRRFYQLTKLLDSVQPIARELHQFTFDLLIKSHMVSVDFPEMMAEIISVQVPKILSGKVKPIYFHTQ
row,Compound,Potency
1,O=C(/C=C/c1ccccc1)OCCc1ccccc1,inactive
2,C/C=C/C=C/C=O,inactive
3,O=c1cc(-c2ccccc2)oc2cc(O)cc(O)c12,inactive
4,CCC(=O)OC,inactive
5,O=C=Nc1cccc(C(F)(F)F)c1,inactive
6,C[C@@H](O[C@H]1OCCN(Cc2n[nH]c(=O)[nH]2)[C@H]1c1ccc(F)cc1)c1cc(C(F)(F)F)cc(C(F)(F)F)c1,29.8 µM (active)
7,CCC(=O)C1CC(C(C)C)CC=C1C (stereo not given),inactive
8,C[C@@H]1CC(=O)NN=C1c1ccc(NN=C(C#N)C#N)cc1,21.1 µM (active)
9,O=C1Cc2cc(Cl)ccc2N1,inactive
10,CCCCCC[C@@H](O)C/C=C\CCCCCCCC(=O)OCC(O)CO (stereo not given in full),inactive
11,O=C1c2ccccc2C(=O)C1c1ccc(Br)cc1,inactive
12,C[C@@H](O)[C@H]1C(=O)N2C(C(=O)O)=C([C@H]3CCCO3)S[C@H]12,inactive
13,O=c1cc(-c2ccccc2)oc2ccc3ccccc3c12,inactive
14,CCCCN(CCN(CCCC)C(=O)N1CCOCC1)C(=O)N1CCOCC1,inactive
15,C[C@H]1C[C@H](O)c2ccsc2S1(=O)=O,inactive
16,NC1[C@H]2CN(c3nc4c(cc3F)c(=O)c(C(=O)O)cn4-c3ccc(F)cc3F)C[C@@H]12 (stereo not given in full),inactive
17,Cc1cc(O)c(C)c(C)c1O,inactive
18,O=C(OC(=O)c1ccccc1)c1ccccc1,inactive
19,Oc1ccc(Cl)c2cccnc12,10.6 µM (active)
20,OC(CCN1CCCC1)(c1ccccc1)C1CCCCC1 (stereo not given),inactive

row,Compound,Potency
1,CCCCCCCC/C=C\CCCCCCCCCCCC(=O)O,inactive
2,C1COC1,inactive
3,COc1cc(C(=O)NC2CCN(C)CC2)ccc1Nc1ncc2c(n1)N(C1CCCC1)CC(F)(F)C(=O)N2C,inactive
4,C=C(C)[C@@H]1CCC2=CCC[C@@H](C)[C@]2(C)C1,27.3 µM (active)
5,O=[N+]([O-])c1cc(C2CCCCC2)c(O)c([N+](=O)[O-])c1,7.67 µM (active)
6,COC(=O)[C@H]1[C@H]2C[C@@H]3c4[nH]c5cc(OC)ccc5c4CCN3C[C@H]2C[C@@H](OC(=O)/C=C/c2ccc(O)c(OC)c2)[C@@H]1OC,inactive
7,COc1ccccc1NC(=O)c1cc2ccccc2cc1O,30.6 µM (active)
8,CC/C=C1/OC(=O)c2ccccc21,inactive
9,c1cc(N(CC2CO2)CC2CO2)ccc1Cc1ccc(N(CC2CO2)CC2CO2)cc1 (stereo not given),27.3 µM (active)
10,Cc1cc(C)cc(N)c1,inactive
11,CCOc1cccc(-n2cc(C(=O)N3CCN(c4cc(C(=O)O)c5ccccc5c4)CC3)nc2-c2ccc(C)cc2)c1,inactive
12,CC1=Nc2ccc3ccccc3c2C1(C)C,19.3 µM (active)
13,O=C1NC(=O)c2cc([N+](=O)[O-])ccc21,inactive
14,CCCCCCC(C)(C)C(=O)O,inactive
15,NC(=O)c1ccncc1,inactive
16,C=CCc1ccccc1OCC(O)CNC(C)C (stereo not given),inactive
17,CS(=O)(=O)c1ccc(-c2cn3ccccc3n2)cc1,inactive
18,C=C1C[C@@]23CC[C@H]4[C@@](C)(CCC[C@@]4(C)C(=O)O[C@@H]4O[C@H](CO)[C@@H](O)[C@H](O)[C@H]4O)[C@@H]2CC[C@]1(O[C@@H]1O[C@H](CO)[C@@H](O)[C@H](O[C@@H]2O[C@H](CO)[C@@H](O)[C@H](O)[C@H]2O)[C@H]1O[C@@H]1O[C@H](CO)[C@@H](O)[C@H](O)[C@H]1O)C3,inactive
19,OC1(c2ccccc2)CCNCC1,inactive
20,CCCCC(CC)CN (stereo not given),inactive
